Screening data from PubChem.
MCF10A rerep: induces DNA re-replication in MCF 10a normal breast cells | hit rate 2.9% among 350,000 | AID 624296 | Potency, µM (series often up to 46.1 µM), without a hit: at the highest dose activity, positive = re-replication, usual class: activators | MCF 10A DNA re-replication, Hoechst nuclear intensity, 48 h; further: % of control where 0% means no effect; nearly all actives have a fitted effect of over 50% in size
SW480 rerep: induces DNA re-replication in SW480 colon adenocarcinoma cells; SW480 DNA re-replication, Hoechst DNA content imaging, 48 h; AID 624297; hit rate 1.8% among 340,000; Potency, µM (highest dose often 46.1 µM), for inactives: top-dose re-replication activation, usual class: activators; further: % of control where 0% means no effect; nearly all actives have a fitted effect of over 55% in size
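Image-based DNA-content assay: after two days of treatment, nuclei were labelled with the DNA dye Hoechst and imaged, and hits were compounds raising the count of nuclei showing high fluorescence intensity.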
HT1080-NT tox: kills 2HG-producing HT-1080-NT fibrosarcoma cells. AID 686970. hit rate 1.6% among 360,000. Potency, µM (doses to about 46.1 µM), without a hit: top-dose activity, negative = less viability, most hits filed as cytotoxic. HT-1080-NT fibrosarcoma viability, CellTiter-Glo ATP luminescence, 48 h;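 further: NT is the 2HG producing partner of a matched IDH1 knockdown line; 0% = DMSO-treated cells and -100% = media-only wells without cells; nearly all actives have a fitted effect of over 55% in size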
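Compounds were tested in concentration-response format on HT-1080-NT cells for 48 hours at 37 degrees C. Cell viability came from CellTiter-Glo luminescence; curves were classified by r2, response magnitude and activity.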
KB-3-1 tox: KB-3-1 parental cell cytotoxicity | AID 1347075 | hit rate 1.4% among 400,000 | KB-3-1 viability, CellTiter-Glo ATP luminescence, 72 h | Potency, µM (titrated, usually from 46.1 µM), most hits filed as cytotoxic; further: on the % scale 0 is the no-effect control and ±100 the full control effect; nearly all actives have a fitted effect of over 60% in size
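Here the drug-naive KB-3-1 line serves as comparator for MDR sub-line selectivity; cells received compound titrations, 72 h at 37 °C, then CellTiter-Glo readout.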
HT1080 IDH1KD tx: toxicity to HT-1080 IDH1 knockdown cells (counter line) | HT-1080 IDH1 knockdown viability, ATP luminescence, 48 h | Potency, µM (titrated, usually from 46.1 µM), for the others: at the top dose activity, negative = toxicity, actives largely listed as cytotoxic | hit rate 2% among 360,000;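 further: 0% = DMSO wells and -100% = cell-free medium wells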
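% activity derives from luminescence (CellTiter-Glo), normalised to DMSO and no-cell wells. HT-1080-IDH1KD cells, 750/well, had 48 h compound exposure at 37 °C.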
KB-V1 cytotox: kills drug-selected multidrug resistant KB-V1 cells. KB-V1 MDR cells viability, CellTiter-Glo, 72 h. Potency, µM (series often up to 46.1 µM), hits mostly cytotoxic. hit rate 3.4% among 400,000. AID 1347076; further: on the % scale 0 is the no-effect control and ±100 the full control effect; nearly all actives have a fitted effect of over 60% in size
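KB-V1, DMEM (no phenol red) + 10% FBS; cpd pin-transferred, titration series; 72 h, 37 degrees C; CellTiter-Glo, luminescence. Data normalized, curve-fit.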
The depositor's hits bear a star; [ ] = another dose, or the depositor's remark. Shown are actives, neighbours in structure and some others; about 7.9% of the full set was active somewhere. The call rests on the fitted dose curve; in most records, active means well fitted curve in the direction sought with a large enough effect; inconclusive means small, poorly fitted or top-dose-only effect, or another doubt; inactive means no such curve, though single readings can be large; an effect the other way counts as inactive or inconclusive. Potency means the concentration at half of the fitted maximal effect.

What do the screens show for `Clc1cccc(-c2nc(-c3ccccn3)no2)c1`?
MCF10A rerep: -4.7%; SW480 rerep: -12.6%; HT1080-NT tox: inconclusive; KB-3-1 tox: inconclusive; HT1080 IDH1KD tx: inconclusive; KB-V1 cytotox: inactive

Results for CN(C)c1ccc(/C=C/c2sc3ccccc3[n+]2Cc2ccccc2)cc1 ?
KB-3-1 tox: inactive; KB-V1 cytotox: inconclusive

Results for CCOCC(=O)NC1CCc2cc(OC)c(OC)c(OC)c2-c2ccc(SC)c(=O)cc21 (stereo not given) ?
MCF10A rerep: inconclusive; SW480 rerep: 0.0517µM*; HT1080-NT tox: 0.0116µM*; KB-3-1 tox: 0.0058µM*; HT1080 IDH1KD tx: inconclusive; KB-V1 cytotox: inconclusive

What do the screens show for `COc1cccc2c1C(=O)c1c(O)c3c(c(O)c1C2=O)C[C@@](O)(C(=O)CO)C[C@@H]3O[C@H]1C[C@H](N)[C@H](O)[C@H](C)O1`?
MCF10A rerep: -0.5%; SW480 rerep: -14.0%; HT1080-NT tox: 9.2µM*; KB-3-1 tox: inconclusive; HT1080 IDH1KD tx: 0.326µM*

How did CC(=O)NCCc1nc2cc(NC(=O)c3ccc([N+](=O)[O-])cc3)ccc2n1C do in these assays?
MCF10A rerep: 0.9%; SW480 rerep: -3.4%; HT1080-NT tox: 1.1%; KB-3-1 tox: inactive; HT1080 IDH1KD tx: 16.6%; KB-V1 cytotox: inactive

How did CCCCn1c(=O)[nH]c(=O)c2c1nc(-c1ccc(OCC)cc1)n2CC do in these assays?
MCF10A rerep: 15.1%; SW480 rerep: -6.2%; HT1080-NT tox: -0.6%; KB-3-1 tox: inactive; HT1080 IDH1KD tx: 7.3%; KB-V1 cytotox: inactive

What do the screens show for `CC(C)C1C(=O)N(Cc2cn(CCC3OCCO3)nn2)CCS(=O)(=O)N1Cc1ccc(-c2ccc(Cl)cc2)cc1` (stereo not given)?
HT1080-NT tox: 18.4µM*; KB-3-1 tox: inconclusive; HT1080 IDH1KD tx: inconclusive; KB-V1 cytotox: 16.4µM*

How did CC1CCCN(CCOc2ccc3ccccc3c2Br)C1 (stereo not given) do in these assays?
MCF10A rerep: 14.6µM*; SW480 rerep: -6.8%; HT1080-NT tox: 20.6µM*; KB-3-1 tox: inconclusive; HT1080 IDH1KD tx: 18.4µM*; KB-V1 cytotox: inconclusive

How did O=C1c2c(-c3ccc(Br)cc3)noc2CCN1Cc1cn(-c2ccc(Cl)cc2)nn1 do in these assays?
HT1080-NT tox: inconclusive; KB-3-1 tox: 20.6µM*; HT1080 IDH1KD tx: -25.9%; KB-V1 cytotox: 18.4µM*

Results for CCOC(=O)N1CCN(C(=O)CSC2=NS(=O)(=O)c3ccccc3N2)CC1 ?
MCF10A rerep: -1.3%; SW480 rerep: inconclusive; HT1080-NT tox: -8.0%; KB-3-1 tox: inactive; HT1080 IDH1KD tx: -1.8%; KB-V1 cytotox: inactive

What do the screens show for `COc1ccc(OC)c(Nc2c3ccccc3nc3ccccc23)c1`?
MCF10A rerep: 20.6µM*; SW480 rerep: 20.6µM*; HT1080-NT tox: 5.8µM*; KB-3-1 tox: 11.6µM*; HT1080 IDH1KD tx: 4.61µM*; KB-V1 cytotox: 20.6µM*

Results for COc1ccc2c(c1)sc1ncc(C(=O)NCc3ccc(Cl)cc3)c(=O)n12 ?
KB-3-1 tox: inactive; KB-V1 cytotox: inactive

How did CCOC(=O)C(C)N1N=C(/C=C/c2ccc(C)cc2)CCC1=O (stereo not given) do in these assays?
MCF10A rerep: 16.3%; SW480 rerep: 13.6%; HT1080-NT tox: -20.3%; KB-3-1 tox: inconclusive; HT1080 IDH1KD tx: -5.4%; KB-V1 cytotox: 16.4µM*

What do the screens show for `COc1ccc(S(=O)(=O)NCC(c2ccc3c(c2)OCO3)N2CCN(C)CC2)cc1OC` (stereo not given)?
MCF10A rerep: -2.4%; SW480 rerep: -10.8%; HT1080-NT tox: -3.4%; KB-3-1 tox: inactive; HT1080 IDH1KD tx: 2.3%; KB-V1 cytotox: inactive

Results for CNc1nc(C)c(C(=O)OCC(=O)OC)s1 ?
MCF10A rerep: -0.3%; SW480 rerep: -5.4%; HT1080-NT tox: 0.0%; KB-3-1 tox: inactive; HT1080 IDH1KD tx: -6.9%; KB-V1 cytotox: inactive

Results for Cc1ccc2c(c1)ncc[n+]2CC(=O)c1ccc(Cl)cc1Cl ?
KB-3-1 tox: inactive; KB-V1 cytotox: inactive

Results for CCN(CC)CCCNc1nc2ccccc2c2nc(-c3ccncc3)nn12 ?
MCF10A rerep: inconclusive; SW480 rerep: inconclusive; HT1080-NT tox: inconclusive; KB-3-1 tox: 18.4µM*; HT1080 IDH1KD tx: 16.4µM*; KB-V1 cytotox: inconclusive

Results for CC(C)C[C@H]1CNC(=S)N1CC1CCCN1C[C@H](Cc1ccccc1)N1C[C@H](Cc2ccc(O)cc2)N(CC2CCCCC2)C1=S (stereo not given in full) ?
MCF10A rerep: -41.0%; SW480 rerep: 4.61µM*; HT1080-NT tox: -27.0%; KB-3-1 tox: inconclusive; HT1080 IDH1KD tx: inconclusive; KB-V1 cytotox: inconclusive

How did Cc1ccc(S(=O)(=O)N2CC(C)C(=O)CC2C)cc1 (stereo not given) do in these assays?
MCF10A rerep: 4.1%; SW480 rerep: -6.4%; HT1080-NT tox: -3.8%; KB-3-1 tox: inactive; HT1080 IDH1KD tx: 17.1%; KB-V1 cytotox: inactive

What do the screens show for `CC(CCc1ccccc1)NC(=S)NC(=O)c1ccco1` (stereo not given)?
MCF10A rerep: 5.3%; SW480 rerep: 0.0%; HT1080-NT tox: -3.8%; KB-3-1 tox: inactive; HT1080 IDH1KD tx: -5.3%; KB-V1 cytotox: inconclusive

Results for CCOC(=O)[C@]12CCCC=C1N(Cc1ccc(Cl)cc1Cl)C(=O)[C@H](CC(=O)NCc1ccc(OC)c(OC)c1)C2 ?
HT1080-NT tox: inconclusive; KB-3-1 tox: inconclusive; HT1080 IDH1KD tx: inconclusive; KB-V1 cytotox: 18.4µM*

What do the screens show for `O=C(Cn1nc(-c2ccccc2)ccc1=O)NCCN1CCN(c2cccc(Cl)c2)CC1`?
MCF10A rerep: -0.6%; SW480 rerep: -1.8%; HT1080-NT tox: -18.0%; KB-3-1 tox: inactive; HT1080 IDH1KD tx: inconclusive; KB-V1 cytotox: 5.8µM*

Results for Cc1cc(NC(=O)/C=C/c2ccc(Cl)cc2)no1 ?
MCF10A rerep: 9.0%; SW480 rerep: 6.51µM*; HT1080-NT tox: -1.8%; KB-3-1 tox: inactive; HT1080 IDH1KD tx: -2.6%; KB-V1 cytotox: inactive

How did Cc1cc2c(sc3ccccc32)c(C)n1 do in these assays?
MCF10A rerep: -4.4%; SW480 rerep: -17.4%[9.22 µM]; HT1080-NT tox: 10.4%; KB-3-1 tox: inconclusive; HT1080 IDH1KD tx: 6.4%; KB-V1 cytotox: 20.6µM*

Results for COc1ccc(NC(=O)C(NC(=O)c2ccc(C)cc2)c2ccccc2)cc1 (stereo not given) ?
MCF10A rerep: 9.6%; SW480 rerep: -38.9%; HT1080-NT tox: -1.3%; KB-3-1 tox: inactive; HT1080 IDH1KD tx: -17.6%; KB-V1 cytotox: inactive
